Measured values: article PMC7862700, “An all-to-all approach to the identification of sequence-specific readers for epigenetic DNA modifications on cytosine”

What was measured:
Assay in all cases: DAPPL (digital affinity profiling via proximity ligation, sequencing); 10 mM Tris-HCl pH 7.5, 50 mM NaCl, 1 mM DTT, 4% glycerol, room temperature, 30 min; GST-TFs on glutathione beads, 16-mer random dsDNA library, 0.1% formaldehyde crosslink after washing; high values mean tight binding
[1] = biological target: T1, FLI1 (Homo sapiens, UniProt Q01543 1-452); conditions: protein: recombinant; tags: N-terminal GST; dsDNA, one strand shown
T1 sequence: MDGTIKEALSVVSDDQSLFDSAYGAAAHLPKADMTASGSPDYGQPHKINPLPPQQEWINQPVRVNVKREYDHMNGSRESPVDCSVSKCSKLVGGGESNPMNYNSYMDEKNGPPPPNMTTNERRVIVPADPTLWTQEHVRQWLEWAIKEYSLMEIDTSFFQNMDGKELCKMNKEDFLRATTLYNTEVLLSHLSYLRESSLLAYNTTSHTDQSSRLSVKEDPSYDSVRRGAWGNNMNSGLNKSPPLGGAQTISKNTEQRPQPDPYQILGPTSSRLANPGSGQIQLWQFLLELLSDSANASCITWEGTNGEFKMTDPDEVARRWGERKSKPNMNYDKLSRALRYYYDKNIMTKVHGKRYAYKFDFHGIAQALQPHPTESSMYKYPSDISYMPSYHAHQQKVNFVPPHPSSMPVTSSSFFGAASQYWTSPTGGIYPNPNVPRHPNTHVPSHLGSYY
How it was run: (§1)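 Binding signal is given per hexamer as its read frequency for a factor divided by its frequency in the tag-only sample. GST-fused human transcription factors were expressed in yeast, captured on glutathione beads, barcoded with DNA and pooled with that sample, then incubated with 200 nmole of a 16-mer random double-stranded DNA library in Tris/NaCl/DTT/glycerol buffer for 30 min at room temperature. The pools were then washed, crosslinked, proximity-ligated, amplified by PCR and sequenced on an Illumina NextSeq500.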

[2] = biological target: T2, GABPA (Homo sapiens, UniProt Q06546 1-454); conditions: protein: recombinant; tags: N-terminal GST; dsDNA, one strand shown
T2 sequence: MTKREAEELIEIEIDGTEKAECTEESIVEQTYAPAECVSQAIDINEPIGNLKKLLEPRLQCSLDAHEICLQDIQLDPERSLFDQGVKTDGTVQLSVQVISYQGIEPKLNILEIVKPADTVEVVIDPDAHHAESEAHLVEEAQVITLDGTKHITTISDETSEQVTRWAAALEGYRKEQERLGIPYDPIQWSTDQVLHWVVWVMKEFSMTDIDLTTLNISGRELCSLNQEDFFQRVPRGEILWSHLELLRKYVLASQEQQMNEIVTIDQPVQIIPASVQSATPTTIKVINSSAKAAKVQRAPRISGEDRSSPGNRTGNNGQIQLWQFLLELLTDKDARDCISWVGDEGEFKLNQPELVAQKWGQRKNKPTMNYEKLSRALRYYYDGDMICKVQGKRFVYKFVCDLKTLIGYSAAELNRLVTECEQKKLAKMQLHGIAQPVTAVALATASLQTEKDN
How it was run: as §1

[3] = biological target: T3, ERG (Homo sapiens, UniProt P11308 1-479); conditions: protein: recombinant; tags: N-terminal GST; dsDNA, one strand shown
T3 sequence: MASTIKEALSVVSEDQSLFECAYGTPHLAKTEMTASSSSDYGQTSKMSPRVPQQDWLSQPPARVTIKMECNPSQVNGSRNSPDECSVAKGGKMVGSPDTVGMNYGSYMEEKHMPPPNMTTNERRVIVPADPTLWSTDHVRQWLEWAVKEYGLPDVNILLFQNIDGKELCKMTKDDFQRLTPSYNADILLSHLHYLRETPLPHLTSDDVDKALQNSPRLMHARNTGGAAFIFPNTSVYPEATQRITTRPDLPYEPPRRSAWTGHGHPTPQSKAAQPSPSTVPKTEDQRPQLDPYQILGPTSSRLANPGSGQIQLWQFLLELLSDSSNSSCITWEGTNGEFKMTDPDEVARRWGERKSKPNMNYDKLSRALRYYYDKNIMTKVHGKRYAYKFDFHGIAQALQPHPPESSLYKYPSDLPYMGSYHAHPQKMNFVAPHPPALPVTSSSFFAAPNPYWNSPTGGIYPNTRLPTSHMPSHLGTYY
How it was run: as §1

[4] = biological target: ELF1 (Homo sapiens, UniProt P32519 1-619); conditions: protein: recombinant; tags: N-terminal GST; dsDNA, one strand shown
Chain of ELF1 (P32519 whole entry): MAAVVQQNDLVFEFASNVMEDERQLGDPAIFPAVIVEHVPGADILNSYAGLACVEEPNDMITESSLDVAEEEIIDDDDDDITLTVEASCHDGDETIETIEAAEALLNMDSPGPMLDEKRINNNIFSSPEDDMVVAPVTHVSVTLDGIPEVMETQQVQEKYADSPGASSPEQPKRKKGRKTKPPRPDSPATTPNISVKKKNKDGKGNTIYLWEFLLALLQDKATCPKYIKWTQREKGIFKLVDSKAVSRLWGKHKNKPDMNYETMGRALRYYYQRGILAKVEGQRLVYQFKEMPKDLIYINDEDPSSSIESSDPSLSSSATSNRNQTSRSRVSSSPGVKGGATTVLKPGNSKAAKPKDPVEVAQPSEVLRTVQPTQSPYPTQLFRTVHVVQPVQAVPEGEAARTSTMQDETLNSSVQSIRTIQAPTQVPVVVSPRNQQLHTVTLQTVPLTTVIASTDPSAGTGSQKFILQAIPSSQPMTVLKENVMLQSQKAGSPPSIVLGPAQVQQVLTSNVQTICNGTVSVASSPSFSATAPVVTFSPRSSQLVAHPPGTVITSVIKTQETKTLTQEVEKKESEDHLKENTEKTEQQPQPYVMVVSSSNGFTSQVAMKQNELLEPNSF
How it was run: as §1

[5] = biological target: SPIB (Homo sapiens, UniProt Q01892 1-262); conditions: protein: recombinant; tags: N-terminal GST; dsDNA, one strand shown
Chain of SPIB (Q01892 whole entry): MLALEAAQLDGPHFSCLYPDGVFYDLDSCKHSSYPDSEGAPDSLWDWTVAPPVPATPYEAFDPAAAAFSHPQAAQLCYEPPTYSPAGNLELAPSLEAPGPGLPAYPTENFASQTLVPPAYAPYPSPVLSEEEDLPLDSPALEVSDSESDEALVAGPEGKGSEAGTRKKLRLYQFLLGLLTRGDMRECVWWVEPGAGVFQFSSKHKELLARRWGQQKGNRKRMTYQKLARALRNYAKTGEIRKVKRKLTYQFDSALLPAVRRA
How it was run: as §1

[6] = biological target: T4, ELK3 (Homo sapiens, UniProt P41970 1-407); conditions: protein: recombinant; tags: N-terminal GST; dsDNA, one strand shown
T4 sequence: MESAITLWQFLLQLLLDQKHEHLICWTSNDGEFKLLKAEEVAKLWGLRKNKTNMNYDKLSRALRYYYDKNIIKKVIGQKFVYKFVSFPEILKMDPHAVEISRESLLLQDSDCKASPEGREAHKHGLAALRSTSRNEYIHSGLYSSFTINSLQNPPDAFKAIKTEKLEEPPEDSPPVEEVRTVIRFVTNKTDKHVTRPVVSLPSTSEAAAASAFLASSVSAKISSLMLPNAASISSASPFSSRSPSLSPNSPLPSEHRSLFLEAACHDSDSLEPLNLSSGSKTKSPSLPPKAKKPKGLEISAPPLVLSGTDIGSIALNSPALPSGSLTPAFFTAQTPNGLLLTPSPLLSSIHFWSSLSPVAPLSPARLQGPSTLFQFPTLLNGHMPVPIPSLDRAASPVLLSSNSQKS
How it was run: as §1

[7] = biological target: T5, FEV (Homo sapiens, UniProt Q99581 1-238); conditions: protein: recombinant; tags: N-terminal GST; dsDNA, one strand shown
T5 sequence: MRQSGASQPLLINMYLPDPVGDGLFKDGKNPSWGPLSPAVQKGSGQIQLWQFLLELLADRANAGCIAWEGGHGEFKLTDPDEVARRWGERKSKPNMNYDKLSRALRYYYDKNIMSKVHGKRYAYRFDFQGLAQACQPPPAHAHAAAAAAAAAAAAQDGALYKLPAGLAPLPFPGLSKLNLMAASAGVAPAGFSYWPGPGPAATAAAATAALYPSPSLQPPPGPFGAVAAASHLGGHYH
How it was run: as §1

[8] = biological target: ETV5 (Homo sapiens, UniProt P41161 1-510); conditions: protein: recombinant; tags: N-terminal GST; dsDNA, one strand shown
Chain of ETV5 (P41161 whole entry): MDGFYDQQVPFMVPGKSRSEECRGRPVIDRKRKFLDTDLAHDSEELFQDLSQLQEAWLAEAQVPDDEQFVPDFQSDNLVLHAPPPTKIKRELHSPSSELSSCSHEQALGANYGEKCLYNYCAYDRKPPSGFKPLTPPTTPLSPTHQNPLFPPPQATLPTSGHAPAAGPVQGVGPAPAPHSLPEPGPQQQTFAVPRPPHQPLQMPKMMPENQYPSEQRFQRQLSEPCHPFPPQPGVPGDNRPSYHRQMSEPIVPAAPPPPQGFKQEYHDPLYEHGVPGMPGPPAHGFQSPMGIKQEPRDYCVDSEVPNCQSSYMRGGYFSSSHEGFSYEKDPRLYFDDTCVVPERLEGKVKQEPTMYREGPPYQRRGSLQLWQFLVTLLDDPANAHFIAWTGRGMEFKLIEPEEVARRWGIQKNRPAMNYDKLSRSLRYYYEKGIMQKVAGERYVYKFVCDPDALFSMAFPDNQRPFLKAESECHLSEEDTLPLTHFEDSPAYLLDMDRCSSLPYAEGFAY
How it was run: as §1

[9] = biological target: HSF1 (Homo sapiens, UniProt Q00613 1-529); conditions: protein: recombinant; tags: N-terminal GST; chain copies: 3; dsDNA, one strand shown
Chain of HSF1 (Q00613 whole entry): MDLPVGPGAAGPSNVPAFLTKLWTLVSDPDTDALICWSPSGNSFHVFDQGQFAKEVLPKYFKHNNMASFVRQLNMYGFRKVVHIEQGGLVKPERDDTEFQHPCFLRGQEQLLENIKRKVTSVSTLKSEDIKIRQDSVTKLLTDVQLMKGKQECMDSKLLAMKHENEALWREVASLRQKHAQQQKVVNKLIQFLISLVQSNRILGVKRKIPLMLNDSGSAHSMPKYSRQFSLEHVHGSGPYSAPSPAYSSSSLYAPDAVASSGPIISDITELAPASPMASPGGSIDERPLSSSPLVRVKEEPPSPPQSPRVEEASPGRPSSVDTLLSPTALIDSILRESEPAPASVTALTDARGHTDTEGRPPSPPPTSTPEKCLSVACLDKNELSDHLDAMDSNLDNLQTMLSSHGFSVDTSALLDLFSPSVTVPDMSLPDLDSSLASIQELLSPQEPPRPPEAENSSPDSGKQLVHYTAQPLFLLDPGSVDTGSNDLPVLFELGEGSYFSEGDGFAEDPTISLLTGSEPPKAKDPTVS
How it was run: as §1

[10] = biological target: T6, SPIC (Homo sapiens, UniProt Q8N5J4 1-248); conditions: protein: recombinant; tags: N-terminal GST; dsDNA, one strand shown
T6 sequence: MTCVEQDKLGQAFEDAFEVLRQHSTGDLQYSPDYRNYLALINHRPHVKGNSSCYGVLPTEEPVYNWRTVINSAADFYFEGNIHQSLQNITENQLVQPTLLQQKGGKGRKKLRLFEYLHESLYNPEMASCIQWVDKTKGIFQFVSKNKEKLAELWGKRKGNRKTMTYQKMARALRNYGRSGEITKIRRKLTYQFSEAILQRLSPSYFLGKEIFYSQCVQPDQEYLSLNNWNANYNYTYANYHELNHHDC
How it was run: as §1

[11] = biological target: ELF4 (Homo sapiens, UniProt Q99607 1-663); conditions: protein: recombinant; tags: N-terminal GST; dsDNA, one strand shown
Chain of ELF4 (Q99607 whole entry): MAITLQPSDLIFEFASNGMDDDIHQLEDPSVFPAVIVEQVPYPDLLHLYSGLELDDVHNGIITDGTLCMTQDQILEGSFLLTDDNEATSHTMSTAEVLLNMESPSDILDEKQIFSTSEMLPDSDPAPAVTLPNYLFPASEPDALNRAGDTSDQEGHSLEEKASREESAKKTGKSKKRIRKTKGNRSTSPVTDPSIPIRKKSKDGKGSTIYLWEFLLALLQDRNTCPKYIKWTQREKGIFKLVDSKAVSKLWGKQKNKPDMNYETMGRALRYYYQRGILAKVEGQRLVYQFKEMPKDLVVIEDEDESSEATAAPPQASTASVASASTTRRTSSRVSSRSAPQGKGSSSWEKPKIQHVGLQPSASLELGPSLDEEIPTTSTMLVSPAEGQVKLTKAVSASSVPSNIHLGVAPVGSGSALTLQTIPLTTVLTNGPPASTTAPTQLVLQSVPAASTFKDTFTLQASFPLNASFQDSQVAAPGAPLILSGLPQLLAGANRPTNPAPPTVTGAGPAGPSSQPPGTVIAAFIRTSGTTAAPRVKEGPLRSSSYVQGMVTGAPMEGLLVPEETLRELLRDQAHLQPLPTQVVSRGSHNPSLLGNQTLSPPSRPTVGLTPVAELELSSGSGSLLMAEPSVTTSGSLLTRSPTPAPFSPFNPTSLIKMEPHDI
How it was run: as §1

[12] = biological target: T7, ETV2 (Homo sapiens, UniProt O00321 1-342); conditions: protein: recombinant; tags: N-terminal GST; dsDNA, one strand shown
T7 sequence: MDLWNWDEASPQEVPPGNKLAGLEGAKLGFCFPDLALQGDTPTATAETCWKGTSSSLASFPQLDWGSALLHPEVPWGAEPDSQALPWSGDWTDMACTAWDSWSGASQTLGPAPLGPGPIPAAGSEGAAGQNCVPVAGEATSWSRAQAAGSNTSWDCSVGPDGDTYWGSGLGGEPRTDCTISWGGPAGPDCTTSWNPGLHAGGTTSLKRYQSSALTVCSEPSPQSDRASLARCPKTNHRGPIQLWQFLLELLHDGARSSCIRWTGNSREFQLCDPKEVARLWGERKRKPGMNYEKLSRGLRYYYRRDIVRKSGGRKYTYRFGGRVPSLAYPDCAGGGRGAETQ
How it was run: as §1

[13] = biological target: T8, ELF3 (Homo sapiens, UniProt P78545 1-371); conditions: protein: recombinant; tags: N-terminal GST; dsDNA, one strand shown
T8 sequence: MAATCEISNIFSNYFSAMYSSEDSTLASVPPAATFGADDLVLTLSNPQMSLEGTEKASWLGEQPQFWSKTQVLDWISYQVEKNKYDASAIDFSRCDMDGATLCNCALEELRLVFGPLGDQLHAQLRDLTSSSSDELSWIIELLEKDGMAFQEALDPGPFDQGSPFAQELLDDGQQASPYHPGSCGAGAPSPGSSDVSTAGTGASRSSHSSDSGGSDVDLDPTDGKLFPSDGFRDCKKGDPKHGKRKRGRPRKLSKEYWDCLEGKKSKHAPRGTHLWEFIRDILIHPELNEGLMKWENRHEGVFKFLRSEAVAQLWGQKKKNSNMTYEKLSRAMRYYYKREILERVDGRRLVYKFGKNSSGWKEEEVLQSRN
How it was run: as §1

[14] = biological target: CRX (Homo sapiens, UniProt O43186 1-299); conditions: protein: recombinant; tags: N-terminal GST; dsDNA, one strand shown
Chain of CRX (O43186 whole entry): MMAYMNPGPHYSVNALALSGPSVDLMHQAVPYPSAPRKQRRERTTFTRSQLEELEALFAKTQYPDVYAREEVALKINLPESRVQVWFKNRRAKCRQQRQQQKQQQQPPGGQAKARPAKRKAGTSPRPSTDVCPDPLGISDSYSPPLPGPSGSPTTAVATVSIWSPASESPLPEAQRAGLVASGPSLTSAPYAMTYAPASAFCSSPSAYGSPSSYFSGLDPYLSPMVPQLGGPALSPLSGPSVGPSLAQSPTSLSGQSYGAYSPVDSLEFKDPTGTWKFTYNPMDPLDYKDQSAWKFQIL
How it was run: as §1

[15] = biological target: ETV1 (Homo sapiens, UniProt P50549 1-477); conditions: protein: recombinant; tags: N-terminal GST; dsDNA, one strand shown
Chain of ETV1 (P50549 whole entry): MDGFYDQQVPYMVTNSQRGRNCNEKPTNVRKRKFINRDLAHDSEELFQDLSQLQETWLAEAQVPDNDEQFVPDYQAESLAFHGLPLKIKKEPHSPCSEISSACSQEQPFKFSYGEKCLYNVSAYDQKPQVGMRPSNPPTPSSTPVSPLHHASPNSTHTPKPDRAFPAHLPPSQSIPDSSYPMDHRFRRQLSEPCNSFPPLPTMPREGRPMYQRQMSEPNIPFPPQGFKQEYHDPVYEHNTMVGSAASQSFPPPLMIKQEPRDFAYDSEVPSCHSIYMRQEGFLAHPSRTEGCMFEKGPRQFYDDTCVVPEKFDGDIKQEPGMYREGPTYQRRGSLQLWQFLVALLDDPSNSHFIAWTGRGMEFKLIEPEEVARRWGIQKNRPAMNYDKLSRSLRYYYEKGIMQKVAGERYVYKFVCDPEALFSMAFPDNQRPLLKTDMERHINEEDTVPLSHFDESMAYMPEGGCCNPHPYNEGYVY
How it was run: as §1

[16] = biological target: T9, ELK1 (Homo sapiens, UniProt P19419 1-428); conditions: protein: recombinant; tags: N-terminal GST; dsDNA, one strand shown
T9 sequence: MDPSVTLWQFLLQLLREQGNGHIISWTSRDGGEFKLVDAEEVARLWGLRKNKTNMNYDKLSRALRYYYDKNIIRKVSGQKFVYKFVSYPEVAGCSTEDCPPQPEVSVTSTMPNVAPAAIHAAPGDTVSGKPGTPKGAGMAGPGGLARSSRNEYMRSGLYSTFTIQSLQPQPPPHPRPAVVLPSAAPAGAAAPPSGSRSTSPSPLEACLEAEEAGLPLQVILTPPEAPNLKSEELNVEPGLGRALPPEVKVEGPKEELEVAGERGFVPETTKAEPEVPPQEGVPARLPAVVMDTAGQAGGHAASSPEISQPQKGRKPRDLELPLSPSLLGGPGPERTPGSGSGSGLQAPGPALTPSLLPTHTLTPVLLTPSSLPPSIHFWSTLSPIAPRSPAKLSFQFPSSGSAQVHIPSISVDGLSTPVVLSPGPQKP
How it was run: as §1

[17] = biological target: T10, EHF (Homo sapiens, UniProt Q9NZC4 1-300); conditions: protein: recombinant; tags: N-terminal GST; dsDNA, one strand shown
T10 sequence: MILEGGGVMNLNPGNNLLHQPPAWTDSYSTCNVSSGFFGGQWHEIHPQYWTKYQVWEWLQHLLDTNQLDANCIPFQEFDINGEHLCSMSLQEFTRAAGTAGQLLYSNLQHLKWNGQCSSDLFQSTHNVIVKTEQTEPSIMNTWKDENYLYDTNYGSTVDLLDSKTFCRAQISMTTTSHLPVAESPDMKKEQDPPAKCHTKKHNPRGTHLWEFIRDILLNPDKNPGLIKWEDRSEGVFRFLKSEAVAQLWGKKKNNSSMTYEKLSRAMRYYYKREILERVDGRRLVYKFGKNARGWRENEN
How it was run: as §1

[18] = biological target: SPI1 (Homo sapiens, UniProt P17947 1-270); conditions: protein: recombinant; tags: N-terminal GST; dsDNA, one strand shown
How it was run: as §1

## ACGATC
[1]
  binding signal: 1.05 fold enrichment (6-mer frequency, TF over GST control)
[2]
  binding signal: 1.17 fold enrichment (6-mer frequency, TF over GST control)
[3]
  binding signal: 1.03 fold enrichment (6-mer frequency, TF over GST control)
[4]
  binding signal: 1.09 fold enrichment (6-mer frequency, TF over GST control)
[5]
  binding signal: 1.08 fold enrichment (6-mer frequency, TF over GST control)
[6]
  binding signal: 1.1 fold enrichment (6-mer frequency, TF over GST control)
[7]
  binding signal: 1.07 fold enrichment (6-mer frequency, TF over GST control)
[8]
  binding signal: 1.06 fold enrichment (6-mer frequency, TF over GST control)
[9]
  binding signal: 1.15 fold enrichment (6-mer frequency, TF over GST control)
[10]
  binding signal: 1.02 fold enrichment (6-mer frequency, TF over GST control)
[11]
  binding signal: 1.08 fold enrichment (6-mer frequency, TF over GST control)
[12]
  binding signal: 1.09 fold enrichment (6-mer frequency, TF over GST control)
[13]
  binding signal: 1.04 fold enrichment (6-mer frequency, TF over GST control)
[14]
  binding signal: 1.14 fold enrichment (6-mer frequency, TF over GST control)
[15]
  binding signal: 1.05 fold enrichment (6-mer frequency, TF over GST control)

## TGGAAA
[1]
  binding signal: 1.09 fold enrichment (6-mer frequency, TF over GST control)
[16]
  binding signal: 1.12 fold enrichment (6-mer frequency, TF over GST control)
[2]
  binding signal: 1.19 fold enrichment (6-mer frequency, TF over GST control)
[3]
  binding signal: 1.11 fold enrichment (6-mer frequency, TF over GST control)
[4]
  binding signal: 1.04 fold enrichment (6-mer frequency, TF over GST control)
[17]
  binding signal: 1.1 fold enrichment (6-mer frequency, TF over GST control)
[18]
  binding signal: 1.16 fold enrichment (6-mer frequency, TF over GST control)
[5]
  binding signal: 1.17 fold enrichment (6-mer frequency, TF over GST control)
[6]
  binding signal: 1.15 fold enrichment (6-mer frequency, TF over GST control)
[7]
  binding signal: 1.03 fold enrichment (6-mer frequency, TF over GST control)
[8]
  binding signal: 1.14 fold enrichment (6-mer frequency, TF over GST control)
[9]
  binding signal: 2.23 fold enrichment (6-mer frequency, TF over GST control)
[10]
  binding signal: 1.17 fold enrichment (6-mer frequency, TF over GST control)
[11]
  binding signal: 1.12 fold enrichment (6-mer frequency, TF over GST control)
[13]
  binding signal: 1.15 fold enrichment (6-mer frequency, TF over GST control)
[14]
  binding signal: 1.23 fold enrichment (6-mer frequency, TF over GST control)
[15]
  binding signal: 1.11 fold enrichment (6-mer frequency, TF over GST control)
